TRHR ag: qHTS for Small Molecule Agonists and Allosteric Enhancers of Human TRH Receptor: Primary Screen for Agonists; AID 493084, 2011; TRHR cells, calcium flux fluo-8, FDSS agonist mode; Thyrotropin-releasing hormone receptor (Homo sapiens), P34981; 360,000 tested, 0.18% active; activation, % at 2 µM
Target sequence (P34981 whole entry, looked up): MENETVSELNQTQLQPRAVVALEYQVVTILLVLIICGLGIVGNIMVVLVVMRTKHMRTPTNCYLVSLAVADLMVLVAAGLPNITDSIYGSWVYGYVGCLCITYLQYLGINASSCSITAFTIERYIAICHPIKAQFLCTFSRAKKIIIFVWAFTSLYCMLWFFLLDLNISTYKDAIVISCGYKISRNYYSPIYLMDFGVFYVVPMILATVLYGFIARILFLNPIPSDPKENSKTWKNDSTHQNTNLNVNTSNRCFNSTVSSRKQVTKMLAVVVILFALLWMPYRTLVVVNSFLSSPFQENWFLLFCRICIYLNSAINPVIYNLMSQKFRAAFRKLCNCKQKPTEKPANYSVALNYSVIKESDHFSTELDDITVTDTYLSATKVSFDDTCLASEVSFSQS
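In this calcium-flux screen, cells bearing human TRHR are dye-loaded with fluo-8, baselined for 10 cycles, then exposed to library compounds; positive kinetic calcium responses during the agonist phase mark hits, with TRH as control.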
D1 antag: Antagonist of Human D 1 Dopamine Receptor: qHTS; D(1A) dopamine receptor (Homo sapiens), P21728; HEK293 TREx D1 cells, calcium flux, dopamine EC80; hits give low values; activity change, negative = inhibition, % at 10 µM; 360,000 tested, 3.2% active; AID 504652, 2011; in the data active = activity change below about -30%
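Cells carrying a force-coupled, tetracycline-inducible human D1 receptor report calcium flux. Each well gets a 10 s baseline, compound with 180 s monitoring, then an EC80 dopamine stimulus with a second 180 s kinetic read.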
D1 potentiator: Potentiators of Human D1 Dopamine Receptor: qHTS. potentiation, % at 10 µM. D(1A) dopamine receptor (Homo sapiens), P21728. AID 504651, 2011. 360,000 tested, 0.036% active. HEK293 TREx D1 cells, calcium flux, dopamine EC20 potentiation; in the data active = potentiation above about 30%
TRHR enhancer: qHTS for Small Molecule Agonists and Allosteric Enhancers of Human TRH Receptor: Primary Screen for Enhancers; TRHR cells, fluo-8 calcium fluorescence, EC20 TRH enhancement; enhancement, % at 2 µM; 360,000 tested, 0.66% active; in the data active = enhancement above about 30%
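Enhancer read-out: after compound pinning and an initial kinetic agonist-mode read, an EC20 of TRH (10 nM final) was injected and fluo-8 calcium signal (Ex 480/Em 530) followed at 1 s/cycle for 100 cycles in TRHR-expressing cells.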
D1 ag: Allosteric Agonists of the Human D1 Dopamine Receptor: qHTS; D(1A) dopamine receptor (Homo sapiens), P21728; HEK293 T-REx D1 cells, calcium flux, agonist mode; activation, % at 2 µM; 360,000 tested, 1% active; AID 504660, 2011
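Agonism was scored from calcium flux recorded over 180 s (1 read/s) after pintool compound addition, following a 10-cycle baseline. Cells were inducible force-coupled HEK293 TREx D1, plated overnight at 30 C and loaded with no-wash calcium dye.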
A number is an active result; ! = repeats disagree. A selection: hits, their analogues and other compounds. The true share with any hit is near 4.6%. Rule as the data show it, unless noted: active = activation above about 30%; inactive = the rest.

For O=C(Nc1ccc(S(=O)(=O)N2CCOCC2)cc1)c1ccc(S(=O)(=O)N2CCOCC2)cc1 the results were TRHR ag inactive, D1 antag inactive, D1 potentiator inactive, TRHR enhancer inactive and D1 ag inactive.
`COC(=O)c1c(NC(=O)c2nc3ncccn3n2)sc(C(=O)N(C)C)c1C` gave TRHR ag inactive, D1 antag inactive, D1 potentiator inactive, TRHR enhancer inactive and D1 ag inactive.
Screening CC12CCC(=O)N1C(C(=O)NNC(=O)c1ccccc1Cl)CS2 (stereo unspecified) returned TRHR ag inactive, D1 antag -52, D1 potentiator inactive, TRHR enhancer inactive and D1 ag inactive.
For COc1cc(C2CC(=O)Nc3c2c(=O)n(C)c(=O)n3C)cc(OC)c1OC (stereo unspecified) the results were TRHR ag inactive, D1 antag inactive, D1 potentiator inactive, TRHR enhancer inactive and D1 ag inactive.
For CC(=O)Nc1ccc(S(=O)(=O)N2CCC(C(=O)c3ccc(Cl)cc3)CC2)cc1 the results were TRHR ag inactive, D1 antag -44, D1 potentiator inactive, TRHR enhancer inactive and D1 ag inactive.
`CNC(=S)NNC(=O)c1sc2cc(C(F)(F)F)cnc2c1-c1ccccn1` gave TRHR ag inactive, D1 antag inactive, D1 potentiator inactive, TRHR enhancer inactive and D1 ag inactive.
`COc1ccc(NC(=O)CN(C)S(=O)(=O)c2ccc3c(c2)OCCO3)c2ncccc12` gave TRHR ag inactive, D1 antag inactive, D1 potentiator inactive, TRHR enhancer inactive and D1 ag inactive.
`CCN1CCCC1CNC(=O)c1ccc2c(c1)NC(=O)/C(=C\c1ccc(C)cc1)S2` (stereo unspecified) gave TRHR ag inactive, D1 antag inactive, D1 potentiator inactive, TRHR enhancer inactive and D1 ag inactive.
Screening Cc1ccc(C(=O)/C=C/c2cn(CC(O)CN3CCCCCC3)c3ccccc23)cc1 (stereo unspecified) returned TRHR ag inactive, D1 antag inactive, D1 potentiator inactive, TRHR enhancer inactive and D1 ag 59.2.
Screening O=[N+]([O-])c1ccc2[nH]c(O)c(N=Nc3ccc(F)cc3)c2c1 returned TRHR ag inactive, D1 antag inactive, D1 potentiator inactive, TRHR enhancer inactive and D1 ag inactive.
Screening COCCCn1c(Cc2csc(Nc3ccccc3)n2)nnc1SCC(N)=O returned TRHR ag inactive, D1 antag -36, D1 potentiator inactive, TRHR enhancer inactive and D1 ag inactive.
Cc1cc(OCc2cc(C(=O)N3CCN(C)C(=O)[C@@H]3C)no2)cc(C)c1Cl was read as TRHR ag inactive, D1 antag -31, D1 potentiator inactive, TRHR enhancer inactive and D1 ag inactive.
Screening Cn1cc(Br)c(C(=O)NNC(=O)c2ccccc2)n1 returned TRHR ag inactive, D1 antag inactive, D1 potentiator inactive, TRHR enhancer 32 and D1 ag inactive.
N#Cc1c(C(F)(F)F)cc(-c2ccccc2)nc1SCc1nc(N)nc(N2CCOCC2)n1 was read as TRHR ag inactive, D1 antag inactive, D1 potentiator inactive, TRHR enhancer inactive and D1 ag 70.
`O=C(Nc1ccccc1)Oc1cccc(Br)c1` gave TRHR ag inactive, D1 antag inactive, D1 potentiator inactive, TRHR enhancer inactive and D1 ag inactive.
`COc1ccc(-n2c(SCC(=O)Nc3cc(C)on3)nc3ccc(O)cc3c2=O)cc1OC` gave TRHR ag inactive, D1 antag inactive, D1 potentiator inactive, TRHR enhancer inactive and D1 ag inactive.
Screening COc1ccc(-c2nc3cc(C)ccn3c2NCc2ccc3c(c2)OCO3)cc1 returned TRHR ag inactive, D1 antag -31, D1 potentiator inactive, TRHR enhancer inactive and D1 ag inactive.
`COC(=O)c1ccc(NC(=O)Cn2nc(C)c3ccccc3c2=O)cc1` gave TRHR ag inactive, D1 antag inactive, D1 potentiator inactive, TRHR enhancer inactive and D1 ag inactive.
Screening O=C(CCCSc1ccc(Cl)cc1)Nc1ccccc1O returned TRHR ag inactive, D1 antag inactive, D1 potentiator inactive, TRHR enhancer inactive and D1 ag 33.

From PubChem
